Sampled rows, rich in hits. Any-hit rate of the full collection: about 10%.
GLS inh = blocks human kidney-isoform glutaminase activity | O94925 | GLS enzymatic activity, qHTS titration | Potency, µM (highest dose often 45.5 µM), for the others: top-dose activity change, negative = inhibition, actives largely listed as inhibitors | 410,000 compounds, 0.21% hits | AID 624170; note: % is set by controls: 0 for no effect and ±100 for the full control effect
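hKGA in 45 mM KH2PO4 (pH 8.2), 0.02% Tween-20 with compound, then 1mM L-Glutamine (stock as added) plus glutamate oxidase/HRP/Amplex red coupling mix. Fluorescence read initially and after 30 min at RT; signal change reflects glutamate formation.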
HP1b binding inh = inhibitors of HP1-beta chromodomain binding to methylated histone tails; Potency, µM (doses to about 114 µM), inactives show at the highest dose activity change, negative = inhibition, most hits filed as inhibitors; AlphaScreen HP1-beta / biotin-H3K9me3 peptide binding; P83916; 390,000 compounds, 0.56% hits; note: nearly all actives have a fitted effect of over 70% in size
Target sequence (P83916 whole entry, looked up): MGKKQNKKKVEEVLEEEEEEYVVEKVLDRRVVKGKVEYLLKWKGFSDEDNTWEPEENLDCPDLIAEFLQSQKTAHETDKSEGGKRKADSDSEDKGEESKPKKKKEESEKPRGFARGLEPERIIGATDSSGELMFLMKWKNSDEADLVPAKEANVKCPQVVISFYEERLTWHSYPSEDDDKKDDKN
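Compound inhibition of the preformed complex between 50 nM HP1-beta and 50 nM biotinylated H3K9me3 peptide was read by AlphaScreen. Buffer was PBS pH 7.4 with 0.01% Tween-20. Incubations ran 30 min at room temperature, with 10 ug/mL donor/acceptor beads.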
G9a inh = inhibitors of human histone lysine methyltransferase G9a; G9a H3K9 monomethylation, AlphaScreen, 2 h; Potency, µM (doses to about 102 µM), inactives show top-dose activity, negative = inhibition, usual class: inhibitors; 350,000 compounds, 8.8% hits; AID 504332; note: % is set by controls: 0 for no effect and ±100 for the full control effect; nearly all actives have a fitted effect of over 75% in size
Target sequence (Q96KQ7 913-1193 limits assumed): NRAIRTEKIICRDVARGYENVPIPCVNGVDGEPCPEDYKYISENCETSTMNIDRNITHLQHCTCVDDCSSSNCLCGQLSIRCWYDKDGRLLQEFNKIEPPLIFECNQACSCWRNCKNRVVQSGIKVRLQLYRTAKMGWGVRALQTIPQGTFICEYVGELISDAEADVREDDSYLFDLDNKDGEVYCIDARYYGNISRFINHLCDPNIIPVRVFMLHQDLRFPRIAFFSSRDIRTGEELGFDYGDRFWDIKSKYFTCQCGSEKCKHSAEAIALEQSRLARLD
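G9a (20 nM) preincubated 15 min RT with compounds, then 500 nM biotinylated H3K9 peptide and 20 uM SAM added; 2 h RT reaction. Monomethyl-H3K9 product detected by AlphaScreen with anti-H3K9me1 antibody, streptavidin donor and anti-rabbit IgG acceptor beads.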
BAZ2B block = blocks human BAZ2B; Q9UIF8; AlphaScreen BAZ2B-H3K14Ac peptide displacement; Potency, µM (highest dose often 114 µM), inactives show top-dose activity change, negative = inhibition, most hits filed as inhibitors; 360,000 compounds, 4.4% hits; AID 504333; note: % is set by controls: 0 for no effect and ±100 for the full control effect; nearly all actives have a fitted effect of over 60% in size
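AlphaScreen luminescence quantifies BAZ2B engagement of H3K14Ac peptide; the protein and biotinylated peptide are both at 50 nM final, buffer PBS pH 7.4 with 0.01% Tween-20, all steps at room temperature.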
JMJD2A Tudor = blocks the human JMJD2A Tudor domain | Potency, µM (titrated, usually from 114 µM), for inactives: at the highest dose activity change, negative = inhibition, actives largely listed as inhibitors | O75164 | AlphaScreen JMJD2A-Tudor / H3K4me3 peptide binding | 390,000 compounds, 4.4% hits; note: % is set by controls: 0 for no effect and ±100 for the full control effect; nearly all actives have a fitted effect of over 50% in size
* = called active by the depositor; ! = not active in a repeat; [ ] = dose if it differs, or a comment. Calls come from the whole dose curve; as a rule, active = well fitted curve in the direction sought with a large enough effect; inconclusive = small, poorly fitted or top-dose-only effect, or another doubt; inactive = no such curve, though single readings can be large; an effect the other way counts as inactive or inconclusive. Potency is the fitted concentration of half-maximal effect.

How did Cc1ccc(NC(=O)C2=C(c3ccccc3)S(=O)(=O)CCS2(=O)=O)cc1 do in these assays?
GLS inh: 0.0%; HP1b binding inh: -21.8%[57 µM]; G9a inh: 39.8µM*; BAZ2B block: -2.4%; JMJD2A Tudor: inconclusive

Results for CCN1/C(=C/c2cc[n+](CCCS(=O)(=O)[O-])c3ccccc23)Sc2ccccc21 ?
GLS inh: -4.4%; HP1b binding inh: -8.3%; G9a inh: 25.1µM*; BAZ2B block: inconclusive; JMJD2A Tudor: -4.7%

Results for N#Cc1ccc(Oc2nc(C(N)=O)cc(-c3ccccc3)n2)cc1 ?
GLS inh: 1.4%; HP1b binding inh: 14.1%; G9a inh: 9.6%[0.0925 µM]; BAZ2B block: inconclusive; JMJD2A Tudor: -4.6%

What do the screens show for `COc1ccc(-n2c(COc3ccccc3)n[nH]c2=S)cc1`?
GLS inh: -23.9%; HP1b binding inh: 31.8%; G9a inh: 14.0%[0.501 µM]; BAZ2B block: -2.3%; JMJD2A Tudor: 50.1µM*

Results for Oc1ccc(-c2nc(-c3ccc(F)cc3)c(-c3ccncc3)[nH]2)cc1 ?
GLS inh: -0.1%; HP1b binding inh: 9.8%; G9a inh: 12.6µM*!; BAZ2B block: inconclusive; JMJD2A Tudor: inconclusive

Results for COc1cc(CNC2CCCCC2OC)cc(OC)c1OC (stereo unspecified) ?
GLS inh: -7.0%; HP1b binding inh: inconclusive; G9a inh: 11.2µM*; BAZ2B block: inconclusive; JMJD2A Tudor: inconclusive

Results for Cc1ccccc1C(=O)Nc1cc2c(cc1N1CCCCC1)n(C)c(=O)n2C ?
GLS inh: 21.3%; HP1b binding inh: -28.4%; G9a inh: 15.8µM*; BAZ2B block: 25.1µM*; JMJD2A Tudor: inconclusive

What do the screens show for `Cn1c(SCc2ccccc2F)nnc1-c1ccccn1`?
GLS inh: 2.7%; HP1b binding inh: 31.8%; G9a inh: -7.5%; BAZ2B block: 56.2µM*; JMJD2A Tudor: -5.2%

What do the screens show for `c1cncc(Nc2nc(-c3cccnc3)cs2)c1`?
GLS inh: 2.5%; HP1b binding inh: 13.7%; G9a inh: inconclusive; BAZ2B block: 4.1%; JMJD2A Tudor: -26.6%

What do the screens show for `C[C@H](O)[C@@H]1CN2CCc3c([nH]c4ccccc34)[C@@H]2C[C@@H]1N(C)C(=O)Nc1ccc(Br)cc1`?
GLS inh: 1.2%

What do the screens show for `Cc1oc2ccccc2c1-c1cn2c(n1)SCC2`?
GLS inh: 18.1%; HP1b binding inh: 20.5%; G9a inh: 15.8%[59 µM]; BAZ2B block: -32.7%; JMJD2A Tudor: -16.0%

How did OC(Cn1cnnc1)c1ccccc1 (stereo unspecified) do in these assays?
GLS inh: 10.3%; HP1b binding inh: 22.4µM*; G9a inh: 35.5µM*; BAZ2B block: 25.1µM*; JMJD2A Tudor: 6.31µM*

How did CCOC(=O)c1sc(NC(=O)c2ccccc2)cc1C do in these assays?
GLS inh: 1.6%; HP1b binding inh: 29.1%; G9a inh: -16.5%; BAZ2B block: -1.1%; JMJD2A Tudor: -1.5%

Results for COc1ccc(S(=O)(=O)N2CCN(C(=O)C3COc4ccccc4O3)CC2)cc1 (stereo unspecified) ?
GLS inh: inconclusive; HP1b binding inh: inconclusive; G9a inh: inconclusive; BAZ2B block: 17.8µM*; JMJD2A Tudor: 14.1µM*

What do the screens show for `CCN(CC)c1ccc(NC(=O)CSc2ccsc2[N+](=O)[O-])c(C)c1`?
GLS inh: 5.2%; HP1b binding inh: inconclusive; G9a inh: inconclusive; BAZ2B block: 31.6µM*; JMJD2A Tudor: 22.4µM*

Results for COc1ccc(OC)c(CN2CCN(C(=O)CN3C(=O)NC4(CCCC4)C3=O)CC2)c1 ?
GLS inh: 18.5%; HP1b binding inh: 21.9%; G9a inh: -4.7%; BAZ2B block: -5.9%; JMJD2A Tudor: -3.4%

Bioassay records deposited in PubChem BioAssay by National Center for Advancing Translational Sciences (NCATS).
